The record followed here is PubChem BioAssay (NCI).

Structures are written as SMILES. About 79,000 compounds went through this panel and 15% of them were active in at least one assay; those are over-represented in the sample as a whole. Values without a mark were called inactive. Cut-off read from the data, not from the text of the source: active = growth inhibition above about 70%; inactive = the rest.

The nature of the first experiment: NCI Yeast Anticancer Drug Screen. Data for the bub3 strain (AID 167). The conditions noted are these: S. cerevisiae bub3 mutant strain, at 50.0 µM, hits give high values. Summed up: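 Readout: yeast growth inhibition, expressed relative to vehicle-only wells. The test organism is a mutant strain from a panel with lesions in DNA repair or checkpoint genes.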
Regarding `CC(/C=N/NC1=NCCCN1)=N\NC1=NCCCN1`, the growth inhibition was 2.9%. Same read-out and setting: with `CCOC(=O)C(NC(=O)Nc1ccccc1F)(OC)C(F)(F)F` (stereo unspecified) the figure was -28%. The same measure, in the same setting: the result for `C[C@]12CCC(=O)C=C1CC[C@@H]1[C@@H]2CC[C@@]2(C)[C@H]1CC[C@]2(O)C(=O)CCC#N` reads -16.8%.

As for `Cc1c(C)c(O)c2c(c1C)C(C)C(=O)OC2=O` (stereo unspecified), the growth inhibition was -19.3%. On the same count and under the same terms, the result for `NNC(=O)C(=O)NN=C(C(Cl)(Cl)CO)C(Cl)(Cl)CO` reads 22.3%; that for `C/C(=N\NC(=S)Nc1ccc([N+](=O)[O-])cc1S(=O)(=O)O)c1ccccn1`, -0.4%; that for `CCCCCCCCCCCCCBr`, 18.1%.

With `O=C1Nc2ccccc2/C1=N\[O-].O=C1Nc2ccccc2/C1=N\[O-].[Cu+2]`, the growth inhibition was -23.4%. On the same count and under the same terms, with `c1ccc2c(c1)N=C(c1ccc3ccccc3c1)CC(c1cccc3ccccc13)S2` (stereo unspecified) the figure was 19.3%; with `COc1cc(=O)n2c3ccccc3n(C)c2c1C#N`, -4.35%; with `CCCCCC(=O)OC(C)COc1ccccc1` (stereo unspecified), 30.9%. On the same count and under the same terms, with `Cc1c(F)cccc1NC(=O)OC(C)C` the figure was 12.8%; with `Cc1cc(C(F)(F)F)nc2nc3ccccc3n12`, -29.7%. On the same count and under the same terms, the result for `CSc1nc2ncnc(N(C)C)c2[nH]1` reads -7.4%. In the case of `N=C(N)SCc1cccc(Cl)c1`, the growth inhibition was -9.45%. Same read-out and setting: with `O=c1c2ccccc2[nH]c2ccc(Br)cc12` the figure was 2.95%; with `COc1c(C)c(OCC=C(C)C)cc(CO)c1CO`, -0.95%; with `O=C(N=Nc1c(O)[nH]c2ccccc12)C(=O)N=Nc1c(O)[nH]c2ccccc12`, 7.15%.

On to `O=C(O)/C=C(/C(=O)O)c1cccn1Cc1ccccc1`, for which the growth inhibition is 13.4%. The same measure, in the same setting: with `O=C(CC1=NC2NN(c3ccccc3)C(=O)C2=C1CC(=O)c1ccc([N+](=O)[O-])cc1)c1ccc([N+](=O)[O-])cc1` (stereo unspecified) the figure was 19.9%; with `CC(C)c1ccc2nc3ccc(C(=O)NCCN(C)C)cn3c(=O)c2c1`, -1%.

For the molecule `CC(=O)Nc1c(Nc2ccc3c(=O)[nH]ccc3c2C)cc[nH]c1=O`, the growth inhibition is 10.4%.

Another experiment in a line: NCI Yeast Anticancer Drug Screen. Data for the mlh1 rad18 strain (AID 175). The conditions noted are these: S. cerevisiae mlh1 rad18 strain growth inhibition; at 50.0 µM; hits give high values. The essentials: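 Compound-treated yeast growth, normalised to vehicle controls. Strain bears defined DNA repair mutations.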
With `COC1CC(NC(=O)c2ccccc2)C(O)C(C)O1` (stereo unspecified), the growth inhibition is 8.5%.

As to `C1CCN=C(N2CCCCCC2)CC1`, the growth inhibition is -6.25%. Same read-out and setting: the result for `O=C(O)CC1(c2ccccc2)CCCCC1` reads 2.3%; that for `C#CC(C)(C)Oc1cc(O)c2c(=O)c3ccccc3n(C)c2c1`, 0%; that for `O=C(CCSC(=S)Nc1ccc(Cl)cc1)NNc1ccccc1`, 18.2%.

In the case of `CCCCCCCCCCCCSC1=C(OC)C(=O)C(OC)=C(OC)C1=O`, the growth inhibition was 16.5%. As for `CC1=C(O)c2cc3c(cc2C(=O)C1=O)OCO3`, the growth inhibition was 26.9%. With `Cc1ccc(-c2nc(-c3nccc4ccccc34)oc2-c2ccccc2)cc1`, the growth inhibition is 5.2%. Turning to `CCCN(CCN(CC)CC)C(=O)N(CC)CC`, the growth inhibition is -17.6%. Regarding `C=CCOC(=O)NC(CCC(=O)OC)C(=O)O` (stereo unspecified), the growth inhibition was -0.2%. As to `O=C1CCC(=O)N1Cc1ccccc1N=[N+]([O-])c1ccccc1CN1C(=O)CCC1=O`, the growth inhibition was -15.9%.

In the case of `CC12CC(=O)C3C(CCC4=CC(=O)CCC43C)C1CC=C2CC(=O)O` (stereo unspecified), the growth inhibition was -11.2%. Same read-out and setting: the result for `CC(C)C(=O)/C=C/c1ccc(Br)cc1` reads 24.9%.

Take `O=C(O)C1CC=CCC1C(=O)Nc1cccc(O)c1` (stereo unspecified): the growth inhibition was 6.25%. On the same count and under the same terms, with `Cc1ccc(S(=O)(=O)Nc2ccc(O)cc2)cc1` the figure was -5.4%; with `Cc1cc(/C=N/NC(=O)c2ccccc2NC(=O)c2ccccc2Cl)ccc1O`, 34.8%. Same read-out and setting: with `COc1ccc(N2NC(c3ccccc3)(c3ccccc3)C(C)C2=O)cc1` (stereo unspecified) the figure was 40.1%; with `Fc1ccccc1/C=C/c1cnnc2ccccc12`, 3.15%; with `CC(/C=N/NC1=NCCCN1)=N\NC1=NCCCN1`, -12.2%.

Turning to `CCOC(=O)C(NC(=O)Nc1ccccc1F)(OC)C(F)(F)F` (stereo unspecified), the growth inhibition was -59.6%. Same read-out and setting: with `C[C@]12CCC(=O)C=C1CC[C@@H]1[C@@H]2CC[C@@]2(C)[C@H]1CC[C@]2(O)C(=O)CCC#N` the figure was 13.2%.

With `Cc1c(C)c(O)c2c(c1C)C(C)C(=O)OC2=O` (stereo unspecified), the growth inhibition is -0.15%. On the same count and under the same terms, with `NNC(=O)C(=O)NN=C(C(Cl)(Cl)CO)C(Cl)(Cl)CO` the figure was 20.4%; with `C/C(=N\NC(=S)Nc1ccc([N+](=O)[O-])cc1S(=O)(=O)O)c1ccccn1`, 22.9%.
